Assay outcomes as filed in PubChem BioAssay.
FBPA coupling cs – inhibits coupling enzyme system, counter-screen for aldolase hits. coupling enzyme system counterscreen, AmpLite Red fluorescence. activity change, negative = inhibition, % at 58.2 µM, hits read low. AID 2472. 290,000 tested, 0.67% active; in the data active = activity change below about -30%
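Final compound at 57.5 uM, incubated 10 min at RT with coupling enzyme reagent (glyceraldehyde-3-phosphate), then 20 min with substrate and AmpLite Red detection. Fluorescence read at 525/598 nm; tests interference with the coupling assay, not aldolase inhibition.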
ELG1 DNA repair – blocks ELG1-dependent DNA repair in HEK293T cells. 330,000 tested, 2.3% active. Potency, µM (top dose mostly 46.1 µM), inactives show top-dose activity change, negative = inhibition, most hits filed as inhibitors. HEK293T ELG1-luciferase reporter, luminescence, 16 h; DNA damage induced by 5-fluorouridine; also: potency is read from the fitted curve at half-maximal effect; nearly all actives have a fitted effect of over 55% in size
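5-Fluorouridine DNA damage + compound/DMSO, 2,000 cells/well, 16 h, 37 °C/5% CO2. ONE-Glo, 30 min RT, luminescence. Readout = decrease in reporter signal.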
RORgamma inh – inhibitors of mouse ROR gamma transcriptional activity; P51450; Drosophila S2 Gal4-RORgamma UAS-luciferase reporter, 20 h; Potency, µM (highest dose often 53.6 µM), inactives show at the highest dose activity change, negative = inhibition, hits mostly inhibitors; 310,000 tested, 5.4% active; also: potency is read from the fitted curve at half-maximal effect; nearly all actives have a fitted effect of over 60% in size
Target sequence (P51450 whole entry, looked up, the tested form may be a part): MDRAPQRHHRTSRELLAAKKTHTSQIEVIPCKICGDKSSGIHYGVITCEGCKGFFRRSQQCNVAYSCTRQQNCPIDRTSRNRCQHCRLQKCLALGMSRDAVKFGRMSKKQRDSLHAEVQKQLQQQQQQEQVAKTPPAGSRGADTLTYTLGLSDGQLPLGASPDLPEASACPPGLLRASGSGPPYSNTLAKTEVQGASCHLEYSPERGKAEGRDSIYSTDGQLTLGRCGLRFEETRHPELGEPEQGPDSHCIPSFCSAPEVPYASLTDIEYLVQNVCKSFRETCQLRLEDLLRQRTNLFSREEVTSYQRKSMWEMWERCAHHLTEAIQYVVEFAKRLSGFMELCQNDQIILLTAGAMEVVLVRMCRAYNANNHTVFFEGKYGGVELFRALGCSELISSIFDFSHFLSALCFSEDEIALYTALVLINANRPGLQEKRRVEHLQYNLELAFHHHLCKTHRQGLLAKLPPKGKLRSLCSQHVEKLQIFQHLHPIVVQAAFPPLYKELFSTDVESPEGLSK
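Read-out: Photinus luciferase luminescence; inhibitors lower reporter signal. Insect Schneider cells with Gal4-ROR gamma fusion under metallothionein promoter, UAS reporter; 700 uM final copper sulfate induction, 20 hr, ambient temperature.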
Gal4-VP16 FLuc – Gal4-VP16 reporter inhibition counter-screen; 310,000 tested, 3.5% active; Potency, µM (titrated, usually from 53.6 µM), inactives show top-dose activity, negative = inhibition, actives largely listed as inhibitors; Drosophila S2 Gal4-VP16 UAS-luciferase, luminescence, 20 h;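 also: Gal4-VP16 expression switched on by copper sulfate through the metallothionein promoter; potency is read from the fitted curve at half-maximal effect; nearly all actives have a fitted effect of over 50% in size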
TSHR antag – human thyrotropin receptor antagonism | P16473 | TSHR-expressing cells, TSH-stimulated cAMP HTRF, 2 h; stronger effect = lower value | activity change, negative = inhibition, % at 11.5 µM | 330,000 tested, 0.2% active;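 active = activity change below a set negative limit, meaning inhibition stronger than a set level, cut at about -70% in these data; inconclusive = activity change between two set negative limits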
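Cell-based HTRF cAMP assay; TSHR cells + compound, TSH EC80 (4nM final), 2 h, 37 deg C. Lysis with anti-cAMP cryptate and cAMP-d2, 30 min RT, read 665/620 nm.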
Starred values were filed as active, the others as inactive; [ ] = another dose, or the depositor's remark. The list is not random: actives were taken first. Their share in the collection is about 8%. Unless noted, calls follow the shape of the dose curve; as a rule, active = well fitted curve in the direction sought with a large enough effect; inconclusive = small, poorly fitted or top-dose-only effect, or another doubt; inactive = no such curve, though single readings can be large; an effect the other way counts as inactive or inconclusive. % is scaled to controls: 0 for no effect and ±100 for the full control effect.

Screening c1ccc(-c2noc(-c3ccc4c(c3)OCO4)n2)cc1 returned FBPA coupling cs 2.0, ELG1 DNA repair inconclusive, RORgamma inh -30.4%, Gal4-VP16 FLuc -19.7% and TSHR antag -3.9.
For CC(C)[C@H](NC(=O)OCc1ccccc1)C(=O)OCC(=O)N1CCN(c2ccccc2)CC1 the results were ELG1 DNA repair -0.5% and TSHR antag -9.6.
Screening Cc1noc(C)c1CSc1ncnc2sc(C)c(C)c12 returned FBPA coupling cs -1.2, ELG1 DNA repair 19.5%, RORgamma inh 6.6%, Gal4-VP16 FLuc -4.3% and TSHR antag 4.9.
For Cc1ccc(-c2csc3ncnc(Oc4ccc5c(C)cc(=O)oc5c4)c23)cc1 the results were FBPA coupling cs 4.5, ELG1 DNA repair 18.4µM*, RORgamma inh 21.9%, Gal4-VP16 FLuc -12.7% and TSHR antag -14.5.
`COc1ccc(N(CC(=O)NCc2ccc(F)cc2)C(=O)Cn2nnc(-c3ccc(C)o3)n2)cc1OC` gave FBPA coupling cs 1.4, ELG1 DNA repair 0.0%, RORgamma inh 2.6%, Gal4-VP16 FLuc -9.7% and TSHR antag -12.6.
`CCN1CCN(C(c2cccs2)C(C)NC(=O)c2c(F)cccc2F)CC1` (stereo not given) gave FBPA coupling cs 1.9, ELG1 DNA repair 1.9%, RORgamma inh 27.3%, Gal4-VP16 FLuc -3.2% and TSHR antag 2.7.
`COc1ccc(N2CCN(Cc3nc4ccccc4n3C)CC2)cc1` gave FBPA coupling cs 0.5, ELG1 DNA repair -7.5%, RORgamma inh 12.6µM*, Gal4-VP16 FLuc 2.3% and TSHR antag 2.1.
For CCCC[C@H]1C[C@@H]1[C@@H]1N(C(C)=O)[C@H](c2cccc(OC)c2)CC12CC2 the results were FBPA coupling cs -1.1, RORgamma inh -27.2% and Gal4-VP16 FLuc 4.3%.
`Clc1ccccc1/C=N/Nc1cc(N2CCOCC2)ncn1` gave FBPA coupling cs 1.5, ELG1 DNA repair inconclusive, RORgamma inh 26.6%, Gal4-VP16 FLuc inconclusive and TSHR antag -10.7.
`O=C(COc1ccccc1)Nc1ccc(-c2nnc(-c3ccco3)o2)cc1` gave FBPA coupling cs 1.6, ELG1 DNA repair 24.2%, RORgamma inh -5.1%, Gal4-VP16 FLuc -2.9% and TSHR antag 0.8.
CC1CCCC(N2CCN(S(=O)(=O)c3ccccc3)CC2)C1 (stereo not given) was read as FBPA coupling cs -0.6, ELG1 DNA repair -10.9%, RORgamma inh 7.2%, Gal4-VP16 FLuc -0.4% and TSHR antag -108.0*.
`O=C(Cc1ccon1)c1ccc(O)cc1O` gave FBPA coupling cs 1.0, ELG1 DNA repair inconclusive, RORgamma inh 19.5%, Gal4-VP16 FLuc 18.5% and TSHR antag 7.7.
`O=C(N/N=C/c1cccc([N+](=O)[O-])c1)C1COc2ccccc2O1` (stereo not given) gave FBPA coupling cs -0.5, ELG1 DNA repair -3.9%, RORgamma inh 15.6%, Gal4-VP16 FLuc 9.5% and TSHR antag -9.1.
Screening CCOC(=O)NC(=O)CSc1ccc(S(=O)(=O)N(C)C2CCCCC2)cn1 returned ELG1 DNA repair -3.7% and TSHR antag 9.3.
CCOc1cccc(-c2nnc3sc(-c4cc(OC)c(OC)cc4OC)nn23)c1 was read as FBPA coupling cs 2.9, ELG1 DNA repair -1.8%, RORgamma inh 15.3%, Gal4-VP16 FLuc -5.5% and TSHR antag 2.1.
Screening O=C(CCn1cnc2ccccc21)N/N=C/c1ccccc1O returned FBPA coupling cs 1.9, ELG1 DNA repair inconclusive, RORgamma inh 0.447µM*, Gal4-VP16 FLuc 0.631µM* and TSHR antag 4.5.
Screening Cc1ccc(O)c(/C=N/NC(=O)CN2CCCC2)c1 returned FBPA coupling cs 1.8, ELG1 DNA repair -6.0%, RORgamma inh 12.6µM*, Gal4-VP16 FLuc inconclusive and TSHR antag -7.5.
For O=C(CCc1ccccc1)NC(=S)Nc1ccc2c(c1)C(=O)OC2 the results were FBPA coupling cs -0.7, ELG1 DNA repair -9.2%, RORgamma inh -6.6%, Gal4-VP16 FLuc -18.4% and TSHR antag 3.0.
CCOC(=O)C1CCN(C(=O)c2ccc3c(c2)NC(=O)/C(=C\c2cccc(C)c2)S3)CC1 was read as FBPA coupling cs 1.7, ELG1 DNA repair 14.6µM*, RORgamma inh -8.5%, Gal4-VP16 FLuc inconclusive and TSHR antag 3.0.
CCc1cc(-c2n[nH]c(C)c2-c2ccc3c(c2)OCCO3)c(O)cc1O was read as FBPA coupling cs -2.2, RORgamma inh 12.6µM* and Gal4-VP16 FLuc inconclusive.
`NC(=O)CC(NC(=O)c1ccccc1)c1ccc(N2CCN(c3ccc(F)cc3)CC2)c([N+](=O)[O-])c1` (stereo not given) gave FBPA coupling cs -0.8, ELG1 DNA repair inconclusive, RORgamma inh 12.9%, Gal4-VP16 FLuc 22.4µM* and TSHR antag -7.1.
`S=C(NCCCc1ccccc1)Nc1ccc(Cl)cc1` gave FBPA coupling cs 2.0, ELG1 DNA repair -4.7%, RORgamma inh 4.47µM*, Gal4-VP16 FLuc 5.01µM* and TSHR antag -8.6.
Cc1cc(=O)n2[nH]c(SCc3ccccc3Cl)nc2n1 was read as FBPA coupling cs -0.9, ELG1 DNA repair 1.4%, RORgamma inh 9.7%, Gal4-VP16 FLuc -9.1% and TSHR antag -5.1.
Screening Cc1ccc(N2C(=O)[C@@H]3[C@H](C2=O)[C@H]2C=CC=NN2[C@@H]3C(=O)Nc2ccc(Cl)cc2)cc1 returned FBPA coupling cs -4.7, ELG1 DNA repair -3.6%, RORgamma inh 10µM*, Gal4-VP16 FLuc inconclusive and TSHR antag -2.6.
Screening O=C(O)CSCC(=O)Nc1ccccc1SCCS(=O)(=O)c1ccc(Cl)cc1 returned FBPA coupling cs 2.9, ELG1 DNA repair -7.6%, RORgamma inh 7.4%, Gal4-VP16 FLuc 14.1% and TSHR antag 0.7.
Screening COc1ccc(Nc2nc(N3CCOCC3)nc(N3CCOCC3)n2)c(OC)c1 returned FBPA coupling cs -1.2, ELG1 DNA repair inconclusive, RORgamma inh 27.5%, Gal4-VP16 FLuc -7.0% and TSHR antag -28.1.
Screening CCCCn1c(N)c(-c2nc3ccccc3s2)c2c([N+](=O)[O-])nn(C)c(=O)c21 returned FBPA coupling cs 0.1, ELG1 DNA repair 1.03µM*, RORgamma inh 26.6%, Gal4-VP16 FLuc 2.1% and TSHR antag -11.9.
`Cc1[nH]n2c(=O)c3c(nc2c1-c1ccc(Cl)cc1)CCC3` gave FBPA coupling cs 1.1, ELG1 DNA repair 5.8%, RORgamma inh 2.24µM*, Gal4-VP16 FLuc inconclusive and TSHR antag -10.7.
Cc1ccc(C(=O)N(Cc2cccnc2)Cc2cc3cc(C)ccc3n3nnnc23)cc1 was read as FBPA coupling cs 9.3, ELG1 DNA repair 20.6µM*, RORgamma inh -15.4%, Gal4-VP16 FLuc 1.9% and TSHR antag 12.9.
